Several values for one entry are separate records, joined by “and”; a condition that tells them apart may be missing. Equal values may be shown once. Out of some 5,500 compounds screened, about 2,000 (36%) were called active. Inconclusive results (about 18%) are left out. Cut-off read from the data, not from the text of the source: active = normalized growth mostly below about 0.91 (no sharp cut-off); inconclusive = no clear call, values can overlap the other calls; inactive = mostly above about 0.92. Some of the results follow.
Assay: chemical genetic growth profiling, strain panel (AID 1159580);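 note: tested at 20 µM; growth read once vehicle control cultures reached saturation at 30 °C; 1 = growth at the plate median or of vehicle wells; lower values mean less growth of the strain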
Settings: growth OD

Measured: normalized growth

O=C(O)C1CCCNC1 (stereo unspecified)
inactive: S. cerevisiae deletion strains, locus YJR075W, strain HOC1, active compounds read low 1.01 | S. cerevisiae deletion strains, locus YKL009W, strain mrt4, active compounds read low 1.02 | S. cerevisiae deletion strains, locus YKL068W, active compounds read low 1.01 | S. cerevisiae deletion strains, locus YKL085W, strain MDH1 (second series), active compounds read low 1.01 | S. cerevisiae deletion strains, locus YKL085W, strain MDH1, active compounds read low 1.01 | S. cerevisiae deletion strains, locus YKL160W, strain elf1, active compounds read low 1.01 | S. cerevisiae deletion strains, locus YKL190W, strain CNB1, active compounds read low 1.01 | S. cerevisiae deletion strains, locus YKR001C, strain vps1, active compounds read low 1.01 | S. cerevisiae deletion strains, locus YKR026C, strain gcn3, active compounds read low 1.03 | S. cerevisiae deletion strains, locus YKR091W, strain srl3, active compounds read low 1.01 | S. cerevisiae deletion strains, locus YLL001W, strain dnm1, active compounds read low 1.04 | S. cerevisiae deletion strains, locus YLL026W, active compounds read low 1.01 | S. cerevisiae deletion strains, locus YLL041C, strain sdh2, active compounds read low 1.02 | S. cerevisiae deletion strains, locus YLR027C, strain aat2, active compounds read low 1.02 | S. cerevisiae deletion strains, locus YLR039C, strain RIC1, active compounds read low 1.01 | S. cerevisiae deletion strains, locus YLR058C, strain SHM2, active compounds read low 1.01 | S. cerevisiae deletion strains, locus YLR102C, strain apc9, active compounds read low 1.01 | S. cerevisiae deletion strains, locus YLR113W, strain HOG1, active compounds read low 1.05 | S. cerevisiae deletion strains, locus YLR221C, strain rsa3, active compounds read low 1.01 | S. cerevisiae deletion strains, locus YLR258W, strain gsy2, active compounds read low 1.02 | S. cerevisiae deletion strains, locus YLR262C, strain YPT6 (second series), active compounds read low 1.01 | S. cerevisiae deletion strains, locus YLR262C, strain YPT6, active compounds read low 1.05 | S. cerevisiae deletion strains, locus YLR268W, strain sec22, active compounds read low 1.04 | S. cerevisiae deletion strains, locus YLR320W, strain mms22, active compounds read low 1.02 | S. cerevisiae deletion strains, locus YLR330W, strain CHS5, active compounds read low 1 | S. cerevisiae deletion strains, locus YLR342W, strain FKS1 (second series), active compounds read low 0.997 | S. cerevisiae deletion strains, locus YLR342W, strain FKS1, active compounds read low 1.01 | S. cerevisiae deletion strains, locus YLR357W, strain rsc2, active compounds read low 1.03 | S. cerevisiae deletion strains, locus YLR370C, strain arc18, active compounds read low 1.02 | S. cerevisiae deletion strains, locus YLR371W, strain rom2, active compounds read low 1.03 | S. cerevisiae deletion strains, locus YLR384C, strain iki3, active compounds read low 1.01 | S. cerevisiae deletion strains, locus YLR418C, strain cdc73, active compounds read low 1.05 | S. cerevisiae deletion strains, locus YML016C, strain PPZ1, active compounds read low 1.01 | S. cerevisiae deletion strains, locus YML032C, strain rad52, active compounds read low 1.04 | S. cerevisiae deletion strains, locus YML120C, strain ndi1, active compounds read low 1.01 | S. cerevisiae deletion strains, locus YML124C, strain tub3, active compounds read low 1.01 | S. cerevisiae deletion strains, locus YMR058W, strain fet3, active compounds read low 1.02 | S. cerevisiae deletion strains, locus YMR078C, strain ctf18, active compounds read low 1.03 | S. cerevisiae deletion strains, locus YMR125W, strain sto1, active compounds read low 1.02 | S. cerevisiae deletion strains, locus YMR129W, active compounds read low 1.03 | S. cerevisiae deletion strains, locus YMR205C, strain PFK2, active compounds read low 1.02 | S. cerevisiae deletion strains, locus YMR223W, strain ubp8, active compounds read low 1.02 | S. cerevisiae deletion strains, locus YMR231W, strain pep5, active compounds read low 1.01 | S. cerevisiae deletion strains, locus YMR263W, strain SAP30, active compounds read low 1.01 | S. cerevisiae deletion strains, locus YMR307W, strain GAS1, active compounds read low 0.992 and 0.991 | S. cerevisiae deletion strains, locus YNL067W, strain RPL9B, active compounds read low 1.01 | S. cerevisiae deletion strains, locus YNL071W, strain lat1, active compounds read low 1.02 | S. cerevisiae deletion strains, locus YNL128W, strain TEP1, active compounds read low 1.02 and 0.999 | S. cerevisiae deletion strains, locus YNL153C, strain GIM3, active compounds read low 1.01 and 1.02 | S. cerevisiae deletion strains, locus YNL175C, strain NOP13, active compounds read low 1.02 | S. cerevisiae deletion strains, locus YNL183C, strain NPR1, active compounds read low 0.935 | S. cerevisiae deletion strains, locus YNL197C, strain WHI3, active compounds read low 1.01 | S. cerevisiae deletion strains, locus YNL209W, strain ssb2, active compounds read low 1.02 | S. cerevisiae deletion strains, locus YNL224C, strain SQS1, active compounds read low 1.03 | S. cerevisiae deletion strains, locus YNL233W, strain BNI4, active compounds read low 1.01 | S. cerevisiae deletion strains, locus YNL248C, strain rpa49, active compounds read low 1 | S. cerevisiae deletion strains, locus YNL250W, strain rad50, active compounds read low 1.02 | S. cerevisiae deletion strains, locus YNL271C, strain bni1, active compounds read low 1.02 | S. cerevisiae deletion strains, locus YNL298W, strain CLA4, active compounds read low 1.02 | S. cerevisiae deletion strains, locus YNL307C, strain MCK1, active compounds read low 1.03 | S. cerevisiae deletion strains, locus YNL322C, strain KRE1 (second series), active compounds read low 1.02 | S. cerevisiae deletion strains, locus YNL322C, strain KRE1, active compounds read low 1.01 | S. cerevisiae deletion strains, locus YNR049C, strain mso1, active compounds read low 1.02 | S. cerevisiae deletion strains, locus YNR052C, strain pop2, active compounds read low 1.02 | S. cerevisiae deletion strains, locus YOL006C, strain TOP1, active compounds read low 1.07 | S. cerevisiae deletion strains, locus YOL012C, strain htz1 1.27 | S. cerevisiae deletion strains, locus YOL147C, strain pex11, active compounds read low 1.02 | S. cerevisiae deletion strains, locus YOR001W, strain rrp6, active compounds read low 1.02 | S. cerevisiae deletion strains, locus YOR061W, strain CKA2, active compounds read low 1.01 | S. cerevisiae deletion strains, locus YOR069W, strain VPS5, active compounds read low 1 | S. cerevisiae deletion strains, locus YOR070C, strain gyp1, active compounds read low 1.02 | S. cerevisiae deletion strains, locus YOR080W, strain dia2, active compounds read low 1.02 | S. cerevisiae deletion strains, locus YOR083W, strain WHI5 (second series), active compounds read low 1.02 | S. cerevisiae deletion strains, locus YOR083W, strain WHI5, active compounds read low 1.01 | S. cerevisiae deletion strains, locus YOR106W, strain vam3, active compounds read low 1.01 | S. cerevisiae deletion strains, locus YOR136W, strain idh2, active compounds read low 1.02 | S. cerevisiae deletion strains, locus YOR144C, strain elg1, active compounds read low 1.02 | S. cerevisiae deletion strains, locus YOR184W, strain ser1, active compounds read low 1.04 | S. cerevisiae deletion strains, locus YOR231W, strain MKK1, active compounds read low 0.999 | S. cerevisiae deletion strains, locus YOR265W, strain rbl2, active compounds read low 1.02 | S. cerevisiae deletion strains, locus YOR270C, strain vph1, active compounds read low 1.04 | S. cerevisiae deletion strains, locus YOR290C, strain snf2, active compounds read low 1.02 | S. cerevisiae deletion strains, locus YOR316C, strain cot1, active compounds read low 1.02 | S. cerevisiae deletion strains, locus YPL051W, strain arl3, active compounds read low 1.02 | S. cerevisiae deletion strains, locus YPL055C, strain LGE1, active compounds read low 1.03 | S. cerevisiae deletion strains, locus YPL078C, strain atp4, active compounds read low 1.03 | S. cerevisiae deletion strains, locus YPL106C, strain sse1, active compounds read low 1.01 | S. cerevisiae deletion strains, locus YPL240C, strain hsp82, active compounds read low 1.03 | S. cerevisiae deletion strains, locus YPL241C, strain CIN2, active compounds read low 1.01 and 1 | S. cerevisiae deletion strains, locus YPL256C, strain CLN2, active compounds read low 0.983 | S. cerevisiae deletion strains, locus YPR119W, strain clb2, active compounds read low 1.03 | S. cerevisiae deletion strains, locus YPR141C, strain kar3, active compounds read low 1.02 | S. cerevisiae deletion strains, locus YPR163C, strain tif3, active compounds read low 1.03 | S. cerevisiae deletion strains, locus YPR167C, strain met16, active compounds read low 1.03 | S. cerevisiae deletion strains, strain wtn01, active compounds read low 1.02 | S. cerevisiae strains, strain wild type, active compounds read low 1.01

— PubChem BioAssay AID1159580 (chemical genetic matrix, 2015)
